Inconclusive results are not listed. Calls of active or inactive are those of the source. The call rests on the fitted dose curve; in most records, active means well fitted curve in the direction sought with a large enough effect; inconclusive means small, poorly fitted or top-dose-only effect, or another doubt; inactive means no such curve, though single readings can be large; an effect the other way counts as inactive or inconclusive.
Legend:
[1] = U-118MG Cancer Cell Toxicity qHTS against the NCATS CANVASS Library (AID 1347351); conditions: U-118MG viability, CellTiter-Glo luminescence, 72 h; at 38.3 µM (top of the series)
Procedure, shortened: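 1000 cells/well seeded and rested 4 h at 37 °C before pin transfer of compounds in an 11-pnt series. Exposure 72 h at 37 °C/5% CO2; viability by CellTiter-Glo luminescence after 15 min at room temperature.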

[2] = COV-362 Cancer Cell Toxicity qHTS against the NCATS CANVASS Library (AID 1347352)
Procedure, shortened: (§1)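 First, 1000 cells go into each well and rest for 4 hours. Next, an 11-point dilution range is pinned in. Plates then incubate 72 hours before CellTiter-Glo addition and luminescence reading.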

[3] = A2780 Cisplatin Sensitive Ovarian Cancer Cell Toxicity qHTS against the NCATS CANVASS Library (AID 1347353); conditions: A2780 ovarian cancer viability, ATPLite luminescence, 72 h; at 46.1 µM (top of the series); further: nearly all actives have a fitted effect of over 60% in size
Procedure, shortened: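 Cells are plated at 750 per well and rest for 4 hours. Compounds are added across eleven concentrations, and incubated 72 hours before ATP is quantified by luminescence.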

[4] = UWB1.289-WTBRCA1 Cancer Cell Toxicity qHTS against the NCATS CANVASS Library (AID 1347354); conditions: UWB1.289-WTBRCA1 viability, CellTiter-Glo luminescence, 72 h; at 38.3 µM (top of the series)
Procedure, shortened: as §1

[5] = HEK-293 Cancer Cell Toxicity qHTS against the NCATS CANVASS Library (AID 1347355); conditions: HEK-293 viability, CellTiter-Glo luminescence, 72 h; at 46.1 µM (top of the series); further: nearly all actives have a fitted effect of over 65% in size
Procedure, shortened: as §1

[6] = HPAF-II 24hr Apoptosis Induction qHTS against the NCATS CANVASS Library (AID 1347356)
Procedure, shortened: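 Cells seeded at 500 per well, then compounds pin-transferred in an 11-point concentration series. After 24 hours at 37 degrees C, Caspase-Glo 3/7 was added and luminescence measured following 15 min at room temperature.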

[7] = HEK293 18hr Apoptosis Induction qHTS against the NCATS CANVASS Library (AID 1347357)
Procedure, shortened: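 Caspase-Glo 3/7 luminescence (15 min, room temperature) measured apoptosis after an 18-hour, 37 degrees C exposure of HEK293 cells (500 cells/well) to compounds in 11 points.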

[8] = HPAF-II 12hr Apoptosis Induction qHTS against the NCATS CANVASS Library (AID 1347358)
Procedure, shortened: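 Cells plated at 500 per well are dosed with compound and incubated 12 hours at 37 degrees C. Caspase-Glo 3/7 reagent is added and, after 15 min at room temperature, luminescence proportional to caspase activity is measured.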

[9] = HEK293 24hr Apoptosis Induction qHTS against the NCATS CANVASS Library (AID 1347359)
Procedure, shortened: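 Caspase-3/7 activation measured as luminescence from the DEVD-based Caspase-Glo reagent, 15 min at room temperature, following 24-hour compound treatment of HEK293 cells.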

[10] = HPAF-II 18hr Apoptosis Induction qHTS against the NCATS CANVASS Library (AID 1347360)
Procedure, shortened: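 Caspase-3/7 activation was measured with luminescent Caspase-Glo 3/7 reagent (15 min, RT) in HPAF-II cancer cells (500 cells/well). Before detection, cells had been treated for 18 h at 37 C with compounds (11 points).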

[11] = HEK293 12hr Apoptosis Induction qHTS against the NCATS CANVASS Library (AID 1347361)
Procedure, shortened: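 HEK293 cells (500/well, DMEM + 10% FBS) were exposed to natural products across an 11-point series for 12 hours at 37 degrees C. Caspase-3/7 activity was then measured with DEVD luciferase luminescence after 15 min at room temperature.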

[12] = system: NAD(P)H diaphorase (Clostridium kluyveri); test: Diaphorse counterscreen qHTS: Assay Interference Panel against the NCATS CANVASS Library (AID 1347362)
Procedure, shortened: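 Counterscreen for coupling-enzyme interference: resorufin fluorescence from resazurin/NADH turnover, read after 5 min at room temperature. Compounds were tested over an 11-point series after 15 min dark preincubation with diaphorase in PBS-Tween.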

[13] = target: Luciferin 4-monooxygenase (Photinus pyralis) (UniProt P08659); test: Firefly luciferase counterscreen qHTS: Assay Interference Panel against the NCATS CANVASS Library (AID 1347363)
Sequence of Luciferin 4-monooxygenase (Photinus pyralis) (P08659 whole entry, looked up): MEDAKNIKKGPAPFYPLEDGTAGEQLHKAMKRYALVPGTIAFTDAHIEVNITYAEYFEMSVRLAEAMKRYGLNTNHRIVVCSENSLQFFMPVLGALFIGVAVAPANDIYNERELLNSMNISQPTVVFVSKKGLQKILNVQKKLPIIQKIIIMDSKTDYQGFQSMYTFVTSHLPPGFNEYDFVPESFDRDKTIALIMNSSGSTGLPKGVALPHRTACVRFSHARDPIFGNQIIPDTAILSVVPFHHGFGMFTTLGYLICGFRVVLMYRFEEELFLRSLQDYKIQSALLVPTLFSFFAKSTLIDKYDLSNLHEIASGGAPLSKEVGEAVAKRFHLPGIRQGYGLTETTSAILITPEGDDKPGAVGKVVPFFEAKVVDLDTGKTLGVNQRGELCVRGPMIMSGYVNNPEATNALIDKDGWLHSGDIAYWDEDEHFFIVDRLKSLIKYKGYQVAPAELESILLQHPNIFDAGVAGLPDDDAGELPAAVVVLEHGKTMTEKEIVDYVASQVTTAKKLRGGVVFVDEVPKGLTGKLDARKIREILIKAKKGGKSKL
Procedure, shortened: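 Luminescence inhibition readout: compounds (11-point qHTS) sat 15 min at room temperature with substrate mix (0.013 mM luciferin and ATP), then firefly luciferase was added and signal read 5 min later.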

[14] = KB-8-5-11 Cancer Cell Toxicity qHTS against the NCATS CANVASS Library (AID 1347364); conditions: KB-8-5-11 MDR cells viability, CellTiter-Glo, 72 h; at 46.1 µM (top of the series); further: nearly all actives have a fitted effect of over 75% in size
Procedure, shortened: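 Terse: KB-8-5-11, 500 cells/well, 72 hr, 37C/5% CO2, 11-pt titration, CellTiter-Glo readout; confirmatory runs ± 1uM tariquidar in medium.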

[15] = SDT Cancer Cell Toxicity qHTS against the NCATS CANVASS Library (AID 1347365); conditions: SDT dog glioma viability, ATP luminescence, 72 h; at 46.1 µM (top of the series); further: nearly all actives have a fitted effect of over 60% in size
Procedure, shortened: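 Cytotoxicity is measured from cellular ATP: compounds in an 11-point concentration series are pinned onto SDT cells, incubated 72 hr at 37C, then CellTiterGlo is added and luminescence read.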

[16] = KB-3-1 Cancer Cell Toxicity qHTS against the NCATS CANVASS Library (AID 1347366); further: nearly all actives have a fitted effect of over 75% in size
Procedure, shortened: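 CellTiter-Glo luminescence measured viability after 72 h at 37C. KB-3-1 cells were seeded at 500 per well in DMEM/10% FBS.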

[17] = qHTS for ATAD5 Agonist screened against the NCATS CANVASS Library (AID 1347367);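 further: luciferase reporter driven by ATAD5 which rises upon DNA damage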
Procedure, shortened: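 Genotoxicity via ATAD5-luciferase luminescence after 16 h compound exposure (11-point series) at 37C in HEK293T-ATAD5 cells. CellTiter-Fluor viability read precedes the luminescence read; MMS serves as positive control.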

[18] = G06 Cancer Cell Toxicity qHTS against the NCATS CANVASS Library (AID 1347368); conditions: G06 dog glioma cells, viability ATP luminescence, 72 h; at 46.1 µM (top of the series); further: nearly all actives have a fitted effect of over 60% in size
Procedure, shortened: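 Cells were plated at 500 per well, then compounds were added over an 11-point range. After 72 hr at 37C, CellTiterGlo was added and luminescence measured as ATP content.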

[19] = MCF7 Cancer Cell Toxicity qHTS against the NCATS CANVASS Library (AID 1347369)
Procedure, shortened: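 Cytotoxicity was measured as CellTiterGlo luminescence (ATP) after 72 h at 37 °C. The cells were MCF7 at 500 per well, with an 11-point compound concentration series.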

[20] = qHTS for ATAD5 Antagonist screened against the NCATS CANVASS Library (AID 1347370);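 further: HEK293T cells carrying an ATAD5 luciferase reporter co-treated with 10 µM 5-fluorouridine; nearly all actives have a fitted effect of over 65% in size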
Procedure, shortened: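 Compounds (11-point) co-dosed with 10 µM 5-FUrd for 16 h at 37 °C onto HEK293T-ATAD5 luciferase reporter cells. Viability measured by CellTiter-Fluor fluorescence, then ATAD5 reporter signal by luminescence.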

Measured: outcome

NCC(O)c1ccc(O)cc1 (stereo not given)
inactive: [1] | [2] | [3] | [4] | [5] | [6] | [7] | [8] | [9] | [10] | [11] | [12] | [13] | [14] | [15] | [16] | [17] | [18] | [19] | [20]
